The values that follow come from PubChem BioAssay (EPA / NIEHS).

Assay [1] addresses Nucleoli Translocation, AR (gene 367) (UniProt P10275). In words: UPITT_HCI_U2OS_AR_TIF2_Nucleoli_Antagonist: University of Pittsburgh U2OS Androgen Receptor-Transcriptional Intermediary Factor 2 (AR-TIF2) Antagonism High Content Imaging Assay for Nucleoli Translocation (AID 2283997; active means hit-call score of the fitted dose curve at least 0.9, where 1 is the maximum). Summed up:
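An antagonist-mode imaging screen: engineered U2OS (AR-RFP, TIF2-GFP) exposed to 20 uM compound, 0.2% DMSO. Activity reflects nucleolar red fluorescence change relative to DHT baseline.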

Assay [2] shares this target. In words: UPITT_HCI_U2OS_AR_TIF2_Nucleoli_Agonist: University of Pittsburgh U2OS Androgen Receptor-Transcriptional Intermediary Factor 2 (AR-TIF2) Agonism High Content Imaging Assay for Nucleoli Translocation (AID 2283998; active means hit-call score of the fitted dose curve at least 0.9, where 1 is the maximum). Summed up:
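Red-tagged human androgen receptor co-expressed with GFP-tagged TIF2 serves as the binding reporter. Primary testing used 20 uM final (0.2% DMSO); follow-up dose response covered 0.195 to 50 uM final (0.5% DMSO).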

Assay [3] has as its target Ratio of Nucleoli Translocation and Cytoplasm, AR (gene 367) (UniProt P10275). In words: UPITT_HCI_U2OS_AR_TIF2_Nucleoli_Cytoplasm_Ratio_Antagonist: University of Pittsburgh U2OS Androgen Receptor-Transcriptional Intermediary Factor 2 (AR-TIF2) Antagonism High Content Imaging Assay for Ratio of Nucleoli Translocation and Cytoplasm (AID 2283999; active means hit-call score of the fitted dose curve at least 0.9, where 1 is the maximum;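 further: antagonists lower the DHT-driven ratio of nucleolar to cytoplasmic red signal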). The procedure, abridged:
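High-content imaging of red fluorescence ratio, nucleoli versus cytoplasm, in U2OS expressing AR-RFP and TIF2-GFP, fitted relative to DHT. Compounds tested once at 20 uM final, then 0.195 to 50 uM final in serial dilution.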

Assay [4] can be described thus: CCTE_Harrill_HTTr_Viability_MCF7: CCTE's 6-hour Cell Viability Assessment for the High-Throughput Transcriptomics (HTTr) Platform, in MCF-7 cells cultured in DMEM + 10% fetal bovine serum, Harrill Lab (AID 2284010). Summed up: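 Propidium iodide exclusion, imaged by high-content analysis, gauged viability after a six-hour exposure across eight concentrations. Cells were MCF-7 grown in DMEM with 10% fetal bovine serum; fits run in both directions against DMSO.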

Assay [5] can be described thus: CCTE_Harrill_HTTr_Apoptosis_MCF7: CCTE's 6-hour Apoptosis Assessment for the High-Throughput Transcriptomics (HTTr) Platform, in MCF-7 cells cultured in DMEM + 10% fetal bovine serum, Harrill Lab (AID 2284011). Summed up:
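Cells are dosed with test chemicals at eight concentrations and imaged 6 hours later for caspase-3/7 activity using a green fluorogenic detection reagent. Activity is fitted in both directions against DMSO controls.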

Assay [6] can be described thus: CCTE_Harrill_HTTr_CellCount_MCF7: CCTE's Cell Proliferation Assessment for the High-Throughput Transcriptomics (HTTr) Platform, Harrill Lab (AID 2284012; active means hit-call score of the fitted dose curve at least 0.9, where 1 is the maximum;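 further: cells exposed to compound for six hours; intended direction is loss of nuclei count meaning fewer cells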). The procedure, abridged: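 Cell count from high-content imaging of Hoechst-labeled nuclei serves as viability/growth readout. Chemicals were applied to MCF-7 cells in eight concentrations for six hours, with fitting in both directions relative to DMSO.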

The target in assay [7] is Ratio of Nucleoli Translocation and Cytoplasm, AR (gene 367) (UniProt P10275). In words: UPITT_HCI_U2OS_AR_TIF2_Nucleoli_Cytoplasm_Ratio_Agonist: University of Pittsburgh U2OS Androgen Receptor-Transcriptional Intermediary Factor 2 (AR-TIF2) Agonism High Content Imaging Assay for Ratio of Nucleoli Translocation and Cytoplasm (AID 2284000; active means hit-call score of the fitted dose curve at least 0.9, where 1 is the maximum;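 further: hits raise the red nucleolar to cytoplasm ratio above vehicle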). The procedure, abridged: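 Primary screen at 20 uM final (0.2% DMSO), then triplicate confirmation and dose-response from 0.195 to 50 uM final (0.5% DMSO). Cells: U2OS with AR-RFP and TIF2-GFP. Endpoint is the nucleoli/cytoplasm red-fluorescence ratio, gain-of-signal vs DMSO.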

A short description of assay [8]: CCTE_Simmons_MITO_basal_resp_rate: CCTE's HepG2 Seahorse XF Respirometric Screening Assay at Basal Respiratory State, Simmons Lab (AID 2284001). The settings on record: actives raise or lower the signal. Summed up:
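Readout is oxygen consumption rate after test compound injection, measured by Seahorse XF in HepG2 cells. Seven concentrations from 125 nM up to 100 uM final are tested, and activity in either direction is fitted against DMSO.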

A short description of assay [9]: CCTE_Simmons_MITO_max_resp_rate: CCTE's HepG2 Seahorse XF Respirometric Screening Assay at Maximal Respiratory State [uncoupled], Simmons Lab (AID 2284002). The settings on record: actives raise or lower the signal. The procedure, abridged:
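Maximal respiration in HepG2 cells is recorded as OCR by Seahorse XF following FCCP injection. Compounds span 125 nM–100 uM final; activity is called in either direction against DMSO.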

The nature of assay [10]: CCTE_Simmons_MITO_inhib_resp_rate: CCTE's HepG2 Seahorse XF Respirometric Screening Assay at Inhibited Respiratory State [full ETC block], Simmons Lab (AID 2284006). The settings on record: actives raise or lower the signal. Summed up:
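This endpoint is the respiration rate remaining after rotenone/antimycin A block, in HepG2 cells on a Seahorse XF96. Chemicals spanned 125 nM–100 uM final, in three biological replicates. OCR was read every 6 minutes for 72 minutes and compared with DMSO vehicle.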

Assay [11] in a line: CCTE_Simmons_MITO_viability: CellTiter-Glo Viability Assessment for CCTE's HepG2 Seahorse XF Respirometric Screening Assay [post-hoc], Simmons Lab (AID 2284007; active means hit-call score of the fitted dose curve at least 0.9, where 1 is the maximum;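 on AC50: cells exposed to chemical for 90 min before the ATP read; actives lower ATP signal relative to DMSO baseline meaning reduced viability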). The procedure, abridged: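 Luciferase-coupled ATP read-out after the Seahorse run: HepG2 cells treated 90 minutes with test chemical, 7-point series of 125 nM–100 uM final, in triplicate biological runs. Vehicle DMSO; dichlone as positive control over 8 concentrations.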

A short description of assay [12]: CCTE_Shafer_MEA_acute_spike_number: CCTE's Neural Acute Assay for Total Number of Spikes, Shafer Lab (AID 2284008).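 On AC50: curve fitted for decrease in spike count so AC50 reflects inhibitors.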 The procedure, abridged:
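Cortical neurons from rat, matured to DIV 13 or 15 on microelectrode arrays, are recorded at 37 C before and during 40-min exposure to 0.03-40 uM compound. Wells need >/= 10 active electrodes.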

The nature of assay [13]: CCTE_Shafer_MEA_acute_firing_rate_mean: CCTE's Neural Acute Assay for Mean Firing Rate, Shafer Lab (AID 2284009).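 Further: analyzed for loss of signal so actives lower firing rate relative to DMSO.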 The procedure, abridged: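 Spontaneous spiking of primary rat cortical networks, DIV 13/15, 37 C. Compound 0.03-40 uM, n ≥3 wells; 40 min baseline vs 40 min treated. Endpoint fitted in loss-of-signal direction against DMSO.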
Assay [14] in a line: CCTE_Shafer_MEA_acute_burst_number: CCTE's Neural Acute Assay for Single-Electrode Bursts, Shafer Lab (AID 2284013). The procedure, abridged: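 Burst totals were derived with adaptive spike detection (8x rms threshold) on filtered signals from rat cortical cultures; change relative to pre-treatment baseline after 40-min compound exposure (0.03-40 uM) was fitted in the negative direction against DMSO.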

The nature of assay [15]: CCTE_Shafer_MEA_acute_burst_duration_mean: CCTE's Neural Acute Assay for Mean Burst Duration, Shafer Lab (AID 2284014).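 Further: hits are decreases in mean burst duration relative to DMSO controls.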 The procedure, abridged:
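Acute exposure of mature rat cortical networks (DIV 13 or 15) grown on microelectrode arrays to 0.03-40 uM compound. Mean burst duration compared with the 40-min pre-dose baseline over a 40-min post-dose recording at 37 C.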

Assay [16] in a line: CCTE_Shafer_MEA_acute_per_burst_spike_number_mean: CCTE's Neural Acute Assay for Average Number of Spikes Per Burst, Shafer Lab (AID 2284015).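 Further: hits are decreases in mean spikes per burst versus baseline.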 The procedure, abridged:
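Percent change in mean spikes per single-electrode burst is compared between a 40 min baseline and a 40 min recording with compound (0.03-40 uM). Cultures were rat cortical neurons on MEA plates at DIV 13 or 15, recorded at 37 C, with DMSO as the negative control.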

Assay [17] can be described thus: CCTE_Shafer_MEA_acute_interburst_interval_mean: CCTE's Neural Acute Assay for Mean Interburst Interval, Shafer Lab (AID 2284016).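 Further: percent change of mean interburst interval versus each well's own pre-dose baseline; curves fitted for decrease in interburst interval relative to DMSO.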 Summed up:
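Percent change in mean single-electrode interburst interval was calculated per well from 40 min recordings before and after compound (0.03-40 uM). Recordings were made at 37 C on rat cortical cultures at DIV 13 or 15, with spikes detected at 8x rms threshold.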

For the next assay, the system named is DIO1 (gene 1733). In words: CCTE_GLTED_hDIO1: CCTE's human Deiodinase 1 (DIO1) Inhibition Assay, Great Lakes Toxicology and Ecology Division (GLTED) Lab (AID 2283987; active means hit-call score of the fitted dose curve at least 0.9, where 1 is the maximum;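 further: isolated human DIO1 enzyme in a cell-free setup rather than cells; enzyme activity read as free iodide liberated from substrate via Sandell-Kolthoff colorimetry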). Summed up: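 Cell-free hDIO1 assay, triplicate plates. Absorbance of the Sandell-Kolthoff reaction reports enzyme-liberated iodide; iodinated chemicals or nitrite, iron and thiocyanate may interfere.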

Where “and” joins values, the source holds several entries; their conditions need not be identical. Equal entries are not always repeated. Results filed as inconclusive are left out. Calls of active or inactive are those of the source. How the source made its calls, unless noted: active means hit-call score of the fitted dose curve at least 0.9, where 1 is the maximum; inactive means score below 0.9.

Sequence of Nucleoli Translocation, AR (gene 367) (P10275 whole entry, looked up): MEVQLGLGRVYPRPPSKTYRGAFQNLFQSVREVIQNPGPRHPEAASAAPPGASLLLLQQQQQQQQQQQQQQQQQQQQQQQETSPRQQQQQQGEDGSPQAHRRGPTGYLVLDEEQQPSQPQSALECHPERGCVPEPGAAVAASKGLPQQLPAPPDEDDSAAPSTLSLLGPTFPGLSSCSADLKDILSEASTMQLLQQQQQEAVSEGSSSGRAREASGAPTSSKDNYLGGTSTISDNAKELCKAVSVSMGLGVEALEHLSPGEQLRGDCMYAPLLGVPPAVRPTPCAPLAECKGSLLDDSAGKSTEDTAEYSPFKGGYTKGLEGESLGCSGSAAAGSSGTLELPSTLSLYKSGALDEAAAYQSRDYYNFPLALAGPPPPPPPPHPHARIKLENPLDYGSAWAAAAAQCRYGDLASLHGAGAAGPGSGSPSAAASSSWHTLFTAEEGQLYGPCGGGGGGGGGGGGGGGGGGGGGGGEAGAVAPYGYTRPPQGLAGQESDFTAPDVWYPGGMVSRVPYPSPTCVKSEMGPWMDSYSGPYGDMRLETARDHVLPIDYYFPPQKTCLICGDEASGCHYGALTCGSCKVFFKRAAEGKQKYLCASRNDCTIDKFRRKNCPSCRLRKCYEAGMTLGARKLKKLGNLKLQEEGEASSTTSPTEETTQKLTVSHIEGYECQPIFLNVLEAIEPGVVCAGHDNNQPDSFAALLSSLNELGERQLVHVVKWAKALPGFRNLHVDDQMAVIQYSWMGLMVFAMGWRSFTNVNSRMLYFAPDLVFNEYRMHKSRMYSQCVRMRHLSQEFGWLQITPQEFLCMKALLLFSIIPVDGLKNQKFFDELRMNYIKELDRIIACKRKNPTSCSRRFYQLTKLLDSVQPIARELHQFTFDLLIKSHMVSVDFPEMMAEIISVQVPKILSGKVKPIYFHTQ
Sequence of Ratio of Nucleoli Translocation and Cytoplasm, AR (gene 367) (P10275 whole entry, looked up): as above

Turning to `Cc1cccc(C)c1O`, the call in assay [1], in assay [2], in assay [3], in assay [4], in [5] and in assay [6] was inactive.
Consider `COc1ccc2c(c1)c(CC(=O)O)c(C)n2C(=O)c1ccc(Cl)cc1`, for which the call in assay [2], in [3], in [7], in assay [9], in assay [10] and in [11] was inactive. Moreover, the outcome in assay [12], in [13], in [4], in [5], in assay [6] and in [14] was inactive. The result in assay [15], in assay [16] and in assay [17] was inactive. Besides, the AC50 (usually the concentration giving half of the maximal activity seen) in assay [8] is 13.4 µM (active).
In the case of `CCCCC(CC)COC(=O)CC(C(=O)OCC(CC)CCCC)S(=O)(=O)O` (stereo not given), the AC50 in the assay on DIO1 (gene 1733) was 96.2 µM (active); in assay [9] it was 85.2 µM (active); in [11], 56.1 µM (active). The molecule was classed as inactive in assay [8], in assay [10], in [4], in assay [5] and in [6].
For `COc1ccc(S(=O)(=O)N2C(=O)[C@@](c3ccccc3OC)(N3C[C@H](O)C[C@H]3C(=O)N(C)C)c3cc(Cl)ccc32)c(OC)c1`, the result in assay [1], in assay [2], in assay [3], in assay [7], in assay [9] and in assay [10] was inactive. Moreover, the outcome in [4], in assay [5], in assay [14], in assay [15], in [16] and in assay [17] was inactive. For the same molecule, the AC50 in [12] and in assay [13] was 31.8 µM (active) in each case.
For the molecule `CCCc1cc(=O)[nH]c(=S)[nH]1`, the AC50 with DIO1 (gene 1733) is 3.82 µM (active) and 5.5 µM (active). In addition, the outcome in assay [12], in assay [13], in [4], in assay [5], in assay [6] and in [14] was inactive. Further, the call in assay [15], in [16] and in [17] was inactive.
With `Cc1nc(-c2ccc3c(c2)CCN(CCC2CCC(NC(=O)/C=C/c4ccc(F)cc4)CC2)CC3)no1` (stereo not given), the outcome in assay [1], in assay [2], in [3], in assay [7], in [4] and in [5] was inactive. Moreover, the result in [6] was inactive.
Turning to `Cc1ccc(C)c(C)c1`, the outcome in [1], in [2], in assay [3], in [7], in [4] and in [5] was inactive.
Regarding `COCCOCCOC`, the call in [1], in assay [2], in [7], in assay [4], in [5] and in assay [6] was inactive.
With `Cc1ccccc1Cl`, the molecule was called inactive in assay [1] and in assay [2].
For `Cc1ccc(C)c(O)c1C`, the molecule was classed as inactive in assay [1], in assay [2], in [3], in assay [7], in [12] and in assay [13]. Further, the result in [4], in [5], in assay [6], in assay [14], in assay [15] and in assay [16] was inactive. Moreover, the molecule was classed as inactive in [17].
Take `O=C(O)CCCCC(=O)O`: the call in assay [12], in [13], in assay [4], in assay [5], in assay [6] and in assay [14] was inactive. Moreover, the outcome in assay [15], in assay [16] and in assay [17] was inactive.
With `Cc1oc(-c2ccccc2)nc1CCOc1cccc2c1ccn2CCC(=O)O`, the half-maximal activity concentration (AC50) in assay [8] is 3.11 µM (active). Moreover, the molecule was called inactive in assay [9], in [10], in [11], in [4] and in assay [5].
On to `Nc1ccc2c(c1)C(=O)c1ccccc1C2=O`, for which the call in assay [12], in [13], in assay [4], in assay [5], in assay [14] and in [15] was inactive. For the same molecule, the molecule was called inactive in assay [16] and in [17].
Take `Cc1ccc(C(C)C)c(O)c1`: the result in assay [12], in assay [13], in [4], in assay [5], in [6] and in assay [14] was inactive. The result in assay [15], in [16] and in [17] was inactive.
